The source of these data is PubChem BioAssay (NCATS).

Experiment [1] in a line: Confirmatory qHTS for VERO E6 Cytotoxicity Assay: Counterscreen for SARS-CoV-2 CPE Assay (AID 1508605). For activity change, negative = cytotoxic: % is set by controls: 0 for no effect and ±100 for the full control effect. Note: nearly all actives have a fitted effect of over 60% in size. Note: potency is the fitted concentration of half-maximal effect.
A short description of experiment [2]: Confirmatory qHTS for activators (rescue) of SARS-CoV-2 Cytopathic Effect (CPE) (AID 1508606). Note: nearly all actives have a fitted effect of over 70% in size. Note: potency is the fitted concentration of half-maximal effect.
Experiment [3] is described as follows: Confirmatory qHTS to identify inhibitors of SARS-CoV-2 cell entry (AID 1645844). Note: potency is the fitted concentration of half-maximal effect; nearly all actives have a fitted effect of over 45% in size. In short, it runs like this:
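Using stable human ACE2 Expi293F cells, compounds preincubated 1 hr before spike pseudoparticle infection; luciferase signal after 48 hr at 37C, 5% CO2, normalised to spike PP and no-fusion-protein PP wells.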
For orientation: Quantitative high-throughput screening tests each substance at several concentrations.

A short description of experiment [4]: Cytotoxicity counterscreen for inhibitors of SARS-CoV-2 cell entry (AID 1645845). Note: nearly all actives have a fitted effect of over 50% in size. Note: potency is the fitted concentration of half-maximal effect. The settings on record: outcome: dose series up to 57.1 µM unless noted. In short, it runs like this: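 After a 15 min room-temperature ATPLite 1step step, luminescence reflected ATP remaining in HEK293-ACE2 cells exposed to compound for 1 h plus 48 h at 37 C, with percent activity set by cell and no-cell controls.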
(Counterscreens check selectivity or assay interference.)

Experiment [5] can be described thus: VSVG counterscreen qHTS to identify inhibitors of SARS-CoV-2 cell entry (AID 1645847). Note: potency is the fitted concentration of half-maximal effect; nearly all actives have a fitted effect of over 65% in size. In short, it runs like this:
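Luminescence from a luciferase reporter, normalised to bald particle and VSV-G pseudotyped particle wells, is the read-out. Cells are HEK293 expressing human ACE2, exposed to compound 1 h before a 48 h particle infection at 37 °C.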

The nature of experiment [6]: Primary qHTS to identify inhibitors of SARS-CoV-2 cell entry (AID 1645846). Note: nearly all actives have a fitted effect of over 45% in size. Note: potency is the fitted concentration of half-maximal effect. The settings on record: SARS-CoV-2 pseudovirus cell entry assay, luminescence; activity change, negative = inhibition: at 57.1 µM (top of the series) unless noted. The procedure, abridged:
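Inhibition of spike-mediated entry was scored in human ACE2-transfected Expi293F cells. Particles were MLV-pseudotyped with Wuhan-Hu-1 S carrying a 19-aa C-terminal deletion; signal was luciferase after two days, scaled between spike PP and fusion-protein-free PP.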

Experiment [7] is described as follows: NCATS anti-infectives library activity on HEK293 viability as a counter-qHTS vs the C. elegans viability qHTS (AID 1745854; active = well fitted curve in the direction sought with a large enough effect; an effect the other way counts as inactive or inconclusive; note: potency is the fitted concentration of half-maximal effect). In short, it runs like this:
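Cytotoxicity counter-screen to a worm viability qHTS: CellTiter-Glo luminescence read 10 min after reagent addition. Compounds (final up to 41.7 uM, a 1:5 dilution series) incubated 24 hr at 37C with 1,500 HEK293 cells per well; digitonin control.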

Experiment [8] is described as follows: NCATS anti-infectives library activity on the primary C. elegans qHTS viability assay (AID 1745855). Note: potency is the fitted concentration of half-maximal effect. The procedure, abridged: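 GFP read-out by 488 nm laser cytometry at day 0, 3 and 7, gated on object perimeter, area and peak intensity, scored viability of PE254-GFP-FLuc worms exposed to compound in S medium with bacterial capsules at 21 °C.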
Experiment [9] addresses Cytochrome P450 3A4 (Homo sapiens) (UniProt P08684). Put plainly: qHTS Assay for Inhibitors and Substrates of Cytochrome P450 3A4 (AID 884; active = well fitted curve in the direction sought with a large enough effect; an effect the other way counts as inactive or inconclusive; note: % is set by controls: 0 for no effect and ±100 for the full control effect; nearly all actives have a fitted effect of over 50% in size). The procedure, abridged: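 Luminescent readout of luciferin produced by CYP3A4 (20 nM) dealkylation of Luciferin-PPXE, 25 uM (its KM). NADPH-driven reaction ran 60 min at RT after 10 min compound preincubation; data scaled to 57 uM ketoconazole as 100% inhibition.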

Experiment [10] in a line: Confirmation and Secondary Assay for Modulators of Hemoglobin Beta Chain Splicing at IVS2 705 locus (AID 930; active = well fitted curve in the direction sought with a large enough effect; an effect the other way counts as inactive or inconclusive;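 note: HeLa cells stably expressing the EGFP-705 splicing reporter; GFP fluorescence per well restored by corrected splicing of the IVS2-705 intron in EGFP; % of control where 0% means no effect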). In short, it runs like this:
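Secondary splice-site specificity test uses HeLa expressing CMV-driven EGFP interrupted by IVS2-705; cells were treated 2 days at 37C with 500 nM antisense PNA as positive control.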

The nature of experiment [11]: qHTS Assay for Lipid Storage Modulators (AID 1519). For activity change, negative = inhibition: % is set by controls: 0 for no effect and ±100 for the full control effect. The settings on record: Drosophila S3 cells, BODIPY lipid droplet/cell ratio, laser cytometry, cells loaded with oleic acid. The procedure, abridged:
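Cells seeded at 5,000 per well were treated with compounds over a concentration series and loaded with oleic acid (400 uM, as added). Lipid droplet fluorescence (488 nm excitation, 500-530 nm channel) was read by laser-scanning cytometry and normalized to 20 uM Triacsin C.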

Experiment [12] in a line: Counterscreen qHTS for small molecule stabilizers of the endoplasmic reticulum resident proteome: GLuc-NoTag assay (AID 1508627; active = well fitted curve in the direction sought with a large enough effect; an effect the other way counts as inactive or inconclusive;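 note: 0% = thapsigargin alone and -100% = DMSO vehicle control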). The procedure, abridged:
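Secreted GLuc lacking the SERCaMP modification is measured in SH-SY5Y cells exposed to compound for 19 h and then to thapsigargin (100 nM, 4 h) to deplete ER calcium; hits retested at 11 concentrations, up to 76.6 uM.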

A short description of experiment [13]: Cell Viability qHTS for small molecule stabilizers of the endoplasmic reticulum resident proteome (AID 1508629; active = well fitted curve in the direction sought with a large enough effect; an effect the other way counts as inactive or inconclusive;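 note: human SH-SY5Y neuroblastoma cells carrying the GLuc-SERCaMP reporter; compound exposure about 46 h in total before the viability read; % is set by controls: 0 for no effect and ±100 for the full control effect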). Particulars: cell viability counter-screen, 100 nM thapsigargin for final 4 h.

“And” between values parts separate entries of the source, which are not always exact repeats. Equal entries are not always repeated. Inconclusive results are not listed. Some structures have more than one record in an assay (separate samples or runs), and their calls can disagree. The source made the active and inactive calls. Unless noted, calls come from the whole dose curve. Square brackets hold non-standard residues; d marks the D form. Peptide text beside a SMILES is read from it. * marks the point of attachment. Nle = CCCC[C@H](N)C(=O)O; Cbz = O=C(OCc1ccccc1)*; CH2Cl = ClC*

Sequence of Cytochrome P450 3A4 (Homo sapiens) (P08684 whole entry, looked up): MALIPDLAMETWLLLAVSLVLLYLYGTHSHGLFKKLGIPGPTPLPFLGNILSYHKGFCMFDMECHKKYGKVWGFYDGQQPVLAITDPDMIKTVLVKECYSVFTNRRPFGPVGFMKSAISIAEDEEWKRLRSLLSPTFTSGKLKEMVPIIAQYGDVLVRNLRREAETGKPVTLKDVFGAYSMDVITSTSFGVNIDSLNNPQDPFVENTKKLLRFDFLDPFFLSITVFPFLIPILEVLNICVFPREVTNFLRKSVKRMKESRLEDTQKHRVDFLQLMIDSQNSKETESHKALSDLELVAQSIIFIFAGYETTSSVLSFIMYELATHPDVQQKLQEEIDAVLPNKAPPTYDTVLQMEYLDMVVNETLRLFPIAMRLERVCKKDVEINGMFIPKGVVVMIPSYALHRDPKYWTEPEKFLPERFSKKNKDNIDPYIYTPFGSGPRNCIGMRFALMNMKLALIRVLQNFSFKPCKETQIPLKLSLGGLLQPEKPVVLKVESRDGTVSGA

For `CC[C@H](NC(=O)[C@H](CS(=O)(=O)CC1CC1)N[C@@H](c1ccc(F)cc1)C(F)(F)F)C(=O)C(=O)NC1CC1`, the Potency result in [1] and in experiment [4] was “inactive” in each case. The Potency in experiment [2] was 0.112 µM (active); in experiment [3], 1.08 µM (active); in experiment [5], 10.8 µM (active).
Regarding `Cc1ncc(NC(=O)c2ccc(CN3CCN(C)CC3)c(C(F)(F)F)c2)cc1Nc1nccc(-c2cccnc2)n1`, the Potency result in [1] and in experiment [4] was “inactive” each time. In addition, in experiment [2], the Potency was 10 µM (active).
For `C=CC(C)(C)c1[nH]c2ccccc2c1C1=C(O)C(=O)C(c2c[nH]c3c(CC=C(C)C)cccc23)=C(O)C1=O`, in [1], the Potency was 3.98 µM (active). In addition, the Potency result in experiment [2] was “inactive”.
The corresponding values for `CC(=O)c1c(OCCN2CCCCC2)c(OCCC(C)c2ccc(F)cc2)c2oc(C)nc2c1C` (stereo not given) are “inactive” and 10 µM (active).
For `c1ccc(-c2ccc(CNc3nc(-c4ccccn4)nnc3-c3ccccc3)cc2)cc1`, the Potency is 0.501 µM (active) in experiment [1] and 14.1 µM (active) in experiment [4].
As to `CCN(CC)CC1CCN(c2ncc3ncnc(Nc4ccc(F)c(Cl)c4)c3n2)CC1`, the Potency in [1] is 11.2 µM (active). Further, in experiment [2], the Potency entry was “inactive”.
Turning to `Cc1cccc(/C=N/Nc2cc(N3CCOCC3)nc(OCCc3ccccn3)n2)c1`, in [1], the activity change, negative = cytotoxic is -20.4% [at 1.7 µM] (inactive). Moreover, the Potency in experiment [2] was 0.0142 µM (active); in experiment [3] it was 0.0764 µM (active); in [5], 7.64 µM (active).
Regarding `O=C1NC(=O)/C(=C\c2ccc(-c3ccc(F)cc3)o2)S1`, the Potency result in experiment [1], in experiment [4] and in experiment [6] was “inactive” throughout.
For `O=C1Nc2nc(-c3c(O)cccc3OCC3CC3)cc([C@@H]3CCCNC3)c2CO1`, the Potency result in experiment [1] is “inactive”. Moreover, the Potency in [2] was 11.2 µM (active). Further, in [6], the activity change, negative = inhibition was -96.7%.
In the case of `COc1cc(-n2cnc3cc(-c4ccc(Cl)cc4)sc3c2=O)ccc1OCCN1CCCC1`, the Potency result in experiment [1] was “inactive”. Also, the Potency in experiment [2] is 3.55 µM (active).
For `CCCC[C@@H](C=O)NC(=O)[C@H](CC(C)C)NC(=O)OCc1ccccc1`, the Potency entry in experiment [1] and in [4] was “inactive” in each case. Moreover, the Potency is 0.355 µM (active) in experiment [2] and 1.08 µM (active) in [3]. Further, the activity change, negative = inhibition in experiment [6] was -89.9%.
For the compound `CNCc1ccc(-c2cc(-c3nc(-c4ccc(S(=O)(=O)C(C)C)cc4)cnc3N)on2)cc1`, the Potency in experiment [1] is 11.2 µM (active); in experiment [2], 1.78 µM (active). In [4], the Potency entry is “inactive”. Moreover, the activity change, negative = inhibition in experiment [6] is -25.7%.
As for `CN1CCN(c2ccc(C(=O)Nc3n[nH]c4ccc(Cc5cc(F)cc(F)c5)cc34)c(NC3CCOCC3)c2)CC1`, the Potency in experiment [1] is 3.55 µM (active); in [4], 31.6 µM (active); in [6], 28.2 µM (active). In addition, in [2], the Potency result is “inactive”.
In the case of `CC1=CC2OC3CC(O)[C@@](C)(C34CO4)[C@@]2(C)C(O)C1=O` (stereo not given in full), the Potency in experiment [1] was 3.55 µM (active). The Potency entry in experiment [2] was “inactive”.
The corresponding values for `CCCC[C@@H](C=O)NC(=O)[C@H](CC(C)C)NC(=O)[C@H](CC(C)C)NC(C)=O` (Ac-Leu-Leu-[Nle]-aldehyde) are “inactive” and 2 µM (active).
Consider `Cc1nc(C)c(CN2CCN(C(c3ccc(F)cc3)c3ccc(F)cc3)CC2)nc1C`, for which the Potency result in experiment [1] and in experiment [4] was “inactive” each time.
Take `C=CC(=O)N[C@H]1CCOC[C@H]1Nc1ncc2cc(-c3c(Cl)c(OC)cc(OC)c3Cl)ccc2n1`: the Potency entry in [1] and in experiment [4] was “inactive” in each case.
On to `O=C(NCc1ccccc1)[C@H](Cc1ccccc1)NC(=O)[C@H]1O[C@@H]1C(=O)NCCc1ccc(O)cc1`, for which the Potency result in [1] and in [4] was “inactive” each time. Moreover, the figures for the Potency in experiment [2] and in experiment [3] were 0.141 µM (active) and 1.36 µM (active), respectively.
Consider `CNC(=O)c1ccc2c(C(=Nc3cccc(CN(C)C)c3)c3ccccc3)c(O)[nH]c2c1`, for which the Potency entry in experiment [1] and in experiment [4] was “inactive” in each case.
As to `CC(C)C[C@H](NC(=O)CNC(=O)OCc1ccccc1)C(=O)N[C@@H](Cc1ccccc1)C(=O)CCl` (Cbz-Gly-Leu-Phe-CH2Cl), in [1], the Potency entry was “inactive”. In addition, in [2], the Potency is 1 µM (active).
In the case of `CCCCNc1ncc2c(-c3ccc(CN4CCN(C)CC4)cc3)cn(C3CCC(O)CC3)c2n1` (stereo not given), the Potency in experiment [1] is 3.16 µM (active); in [4], “inactive and 25.1 µM (active)”; in [6], 14.1 µM (active). Moreover, the Potency entry in [2] was “inactive”.
Consider `Nc1nc(OC(c2ccc(-c3cccc(F)c3)cc2)C(F)(F)F)cc(-c2ccc(C[C@H](N)C(=O)O)cc2)n1` (stereo not given in full), for which the Potency result in experiment [1], in experiment [4] and in experiment [6] was “inactive” throughout.
As for `CCC[C@@H](NC(=O)N1C(=O)C(CC)(CC)[C@@H]1Oc1ccc(C(=O)N2CCN(C)CC2)cc1)c1ccc2c(c1)OCO2`, the Potency result in [1] is “inactive”. Moreover, the Potency in experiment [2] is 11.2 µM (active).
`Cn1cc(-c2ccc(-c3cncc(Cl)c3N3CCC4(CCNC4=O)CC3)cc2)cn1`: the Potency entry in [1] and in [4] was “inactive” throughout.
As for `COC(=O)[C@]1(C)CC[C@]2(C)CC[C@]3(C)C4=CC=C5C(=CC(=O)C(O)=C5C)[C@]4(C)CC[C@@]3(C)[C@@H]2C1`, the Potency in [1] was 1.01 µM (active); in experiment [7], 1.12 µM (active); in experiment [8], 9.16 µM (active).
As to `OC1CCC(Oc2cccc3cnc(Nc4ccc5nc[nH]c5c4)nc23)CC1` (stereo not given), the Potency in experiment [3] is 0.482 µM (active); in [5] it was 0.341 µM (active).
For the compound `CC(=O)C1=C(O)C2C3c4c[nH]c5cccc(c45)CC3C(C)(C)N2C1=O` (stereo not given), the Potency result in experiment [9] and in experiment [10] was “inactive” throughout. Also, in experiment [11] (at 57.5 µM (top of the series)), the activity change, negative = inhibition was 8.13% (inactive). Moreover, the results for the max response in experiment [11] (measured here: cell count channel max response), in [11] (measured here: lipid channel max response) and in experiment [13] were 15.9%, 22.7% and -5.15% (inactive), respectively. Further, the call in experiment [12] was inactive.
